For 20 compounds, max activity and outcome results are on record in PubChem BioAssay AID651898 (Broad Institute, 2012).

Structures are written as SMILES. Some of the results follow. Active and inactive are the calls of the source. The rule behind the calls is not given here.

A short description of the assay: cytotoxicity in HepG2 cells, dose response, cytotoxicity control, cell-based, plate reader, cherry-pick, two tests (AID 651898). As to conditions: max activity: at 12 µM, test 1 unless noted; series mostly up to 26 µM.
On to `COCCNC(=O)C[C@H]1CC[C@@H]2[C@H](COc3ccc(NC(=O)Nc4cccc(F)c4)cc3C(=O)N2C)O1`, for which the max activity is 9.85% [measured here: replicate test 2 max activity, at 3 µM, test 2] and the compound was called inactive.

For `CC1(C)CC(=O)C=C(c2ccc3ncccc3c2)C1`, the max activity is -17% (inactive). For the compound `CS(=O)(=O)N1[C@H](C(=O)NCc2ccncc2)[C@@H](CO)[C@@H]2Cn3c(ccc(C4=CCCCC4)c3=O)[C@@H]21`, the max activity was -13.1% [measured here: replicate test 2 max activity, at 3 µM, test 2] and the compound was called inactive. Take `CC(=O)O[C@]1(C(C)=O)CC[C@H]2[C@@H]3C=C(C)C4=CC(=O)CC[C@]4(C)[C@H]3CC[C@@]21C`: the max activity was 5.11% [at 1.6 µM, test 1] (inactive). The same measure, in the same setting: as for `Cc1nc(=O)c(-c2ccccc2)c(C)n1-c1ccc(Br)cc1`, the figure is 19% (inactive). Consider `CCC(CO)Oc1cc(NC(=O)c2cccc(F)c2)c2ncn(C(C)C)c2c1` (stereo not given), for which the max activity was 10.6% [measured here: replicate test 2 max activity, at 0.195 µM, test 2] and the call was inactive. In the case of `CCCOc1ccc2c3c(c(=O)oc2c1OCCC)CCC3`, the max activity is 27.7% [at 26 µM, test 1] (inactive). The same measure, in the same setting: as for `O=c1[nH]c(N2CCN(Cc3ccc4c(c3)OCO4)CC2)nc2c1CCCC2`, the figure is -9.65% [at 0.38 µM, test 1] (inactive). With `CN1c2ccc(-c3ccccc3)cc2[C@H]2[C@H](CCN2C(=O)Cc2ccccn2)[C@H]1CO`, the call was inactive and the max activity is 20.8% [measured here: replicate test 2 max activity, at 23.5 µM, test 2]. For `COc1cc(-c2n[nH]c(=S)n2Cc2ccccc2)cc(OC)c1OC`, the max activity is -15.9% (inactive). The same measure, in the same setting: the result for `Cc1c2cnn(CC(=O)NCc3ccccn3)c(=O)c2c(C)n1Cc1ccc(Cl)cc1` reads 24.2% [at 26 µM, test 1] (inactive). For `O=C(c1ccncc1)N1CC[C@@H]2[C@H]1c1cc(Br)ccc1N[C@@H]2CO`, the call was inactive and the max activity is -16.4% [measured here: replicate test 2 max activity, at 0.8 µM, test 2].

On to `C=CCn1c(SCc2c(C(=O)OC)sc(N)c2C(=O)OC)nnc1-c1ccc(Cl)cc1`, for which the max activity was -11.6% [at 1.6 µM, test 1] (inactive).

Turning to `Cc1ccc(Cc2c(C)nc3nc(SCC(=O)NCCN4CCOCC4)nn3c2C)cc1`, the max activity is -6.95% [at 0.38 µM, test 1] (inactive).

In the case of `CC(=O)CSc1nnc(CSc2ncccn2)n1C1CCCCC1`, the max activity was 18.7% [at 1.6 µM, test 1] (inactive). The same measure, in the same setting: the result for `C=C(C)CSc1nc(N)c2c3c(sc2n1)CCC3` reads -7.76% [at 1.6 µM, test 1] (inactive). On to `Cn1c(=O)c2c(nc(OCc3cccnc3)n2Cc2ccccc2)n(C)c1=O`, for which the max activity was -11.3% [at 26 µM, test 1] (inactive). Still for that read-out and setting: as for `Cc1nc2nc(SCC(=O)NCc3ccco3)nn2c(C)c1Cc1ccccc1`, the figure is 6.48% [at 0.195 µM, test 1] (inactive). Same read-out and setting: as for `Cc1c(OC(C)C(=O)NCC2CCC(C(=O)O)CC2)ccc2c1oc(=O)c1ccccc12` (stereo not given), the figure is 38.2% (inactive); as for `O=C(CSc1n[nH]c(-c2cccnc2)n1)Nc1ccnc2ccccc12`, 8.04% (inactive).
